Results: paper PMC4336329 (PLoS ONE, 2015)
Hit rate of the full screen: of about 310,000 compounds, about 14,000 (4.5%) showed an effect of 50% or more. Effects have a minus sign here. This is one part of a sample in which strong results are shown more often than they occur.

These compounds were tested against human ether-à-go-go-related gene (hERG) potassium channel (human, UniProt Q12809) (assay: primary screen, population patch clamp on CHO cells stably expressing hERG; higher = less effect of the substance).
Chain of human ether-à-go-go-related gene (hERG) potassium channel (Q12809 whole entry, looked up): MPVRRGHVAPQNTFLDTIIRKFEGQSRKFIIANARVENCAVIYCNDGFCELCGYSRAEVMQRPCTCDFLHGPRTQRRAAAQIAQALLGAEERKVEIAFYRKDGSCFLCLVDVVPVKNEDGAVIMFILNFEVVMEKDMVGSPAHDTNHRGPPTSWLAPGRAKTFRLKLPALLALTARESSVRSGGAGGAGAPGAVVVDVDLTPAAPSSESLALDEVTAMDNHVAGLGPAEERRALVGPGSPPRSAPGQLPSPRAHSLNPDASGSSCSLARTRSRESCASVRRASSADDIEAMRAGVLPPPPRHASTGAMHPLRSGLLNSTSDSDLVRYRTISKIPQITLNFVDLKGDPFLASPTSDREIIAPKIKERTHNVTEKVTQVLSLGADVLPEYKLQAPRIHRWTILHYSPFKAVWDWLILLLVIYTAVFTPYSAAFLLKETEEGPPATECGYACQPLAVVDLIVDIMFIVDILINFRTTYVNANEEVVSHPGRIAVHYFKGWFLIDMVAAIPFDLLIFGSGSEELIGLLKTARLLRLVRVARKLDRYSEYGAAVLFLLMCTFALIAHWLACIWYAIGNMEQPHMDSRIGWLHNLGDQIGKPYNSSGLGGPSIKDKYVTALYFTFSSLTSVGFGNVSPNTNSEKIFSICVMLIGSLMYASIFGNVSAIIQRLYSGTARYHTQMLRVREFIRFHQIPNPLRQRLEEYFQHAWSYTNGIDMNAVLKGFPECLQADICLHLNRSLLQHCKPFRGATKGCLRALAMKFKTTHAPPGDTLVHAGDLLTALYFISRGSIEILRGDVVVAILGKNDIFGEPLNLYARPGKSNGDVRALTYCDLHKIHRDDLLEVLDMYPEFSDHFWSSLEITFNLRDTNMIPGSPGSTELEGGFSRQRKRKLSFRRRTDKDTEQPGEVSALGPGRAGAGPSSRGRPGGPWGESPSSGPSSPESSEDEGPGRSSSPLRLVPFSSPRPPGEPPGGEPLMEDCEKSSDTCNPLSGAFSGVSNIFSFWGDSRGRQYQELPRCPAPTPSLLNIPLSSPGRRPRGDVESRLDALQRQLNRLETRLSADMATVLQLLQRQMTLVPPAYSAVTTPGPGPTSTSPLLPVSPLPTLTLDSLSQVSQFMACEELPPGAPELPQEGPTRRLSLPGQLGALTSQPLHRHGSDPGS
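Further: peak tail current of the secondary pulse compared with the same well before compound.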

Point of comparison: CCN1CCCC(NC(=O)c2cc([N+](=O)[O-])ccc2OC)C1.Cl.O (centres unmarked), “hERG current change (%, negative = inhibition) at 10uM” value -11.8%. Against it:
- CC(C)(C)C(=O)Cn1c(=O)n(-c2ccc(F)cc2F)c(=O)c2sccc21 — higher, 4.28%
- O=C1C(C2=NC(C(=O)O)C3C(=O)N(c4ccc(Cl)cc4)C(=O)C23)=C(O)c2ccccc21 (centres unmarked) — higher, 2.54%
- COc1ccc(C(=O)NCCc2ccc(C)cc2)cc1OC1CCN(C(C)=O)CC1 — higher, -4.05%
- COc1ccc(C(=O)NC2CC2)cc1OC1CCN(Cc2cc(C)cc(C)c2)CC1 — lower, -70.2%
- COc1cc(C(=O)NC2CC(C)(C)CC(C)(C)C2)ccc1OC1CCN(C(C)=O)CC1 — higher, 6.2%
- COc1ccc(C(=O)NC2CCCCCCC2)cc1OC — higher, 1.54%
- COc1cc(CN2CCC(Oc3cc(C(=O)NC4CC4)ccc3OC)CC2)cc(OC)c1 — lower, -72.8%
- COc1cc(/C=N/NC(=O)COc2ccccc2C)ccc1OC(=O)c1cccs1 — higher, -0.671%
- Cc1ccc(NC(=O)Cn2nnc(-c3ccc4c(c3)OCO4)n2)cc1F — higher, 11%
- Nc1cc(N)nc(SCC(=O)Nc2ccccc2N2CCOCC2)n1 — higher, 2.73%
- CC(C)c1nc2sc3c(c2c(=O)[nH]1)CC(C)(C)OC3 — higher, 17.7%
- Cc1ccccc1C(=O)NCCNC(=O)c1ccccn1 — higher, 6.75%
- O=C(Nc1ccc(Cc2ccncc2)cc1)c1ccc(Br)o1 — lower, -35.8%
- O=C(Nc1cccnc1)c1cc(F)c(F)cc1Cl — higher, 19.7%
- CC(C)CC(=O)Nc1ccc(Cc2ccncc2)cc1 — higher, 10.1%
- O=C(Nc1ccc(Cc2ccncc2)cc1)c1cc(F)c(F)cc1Cl — lower, -71.2%
- CC(C)Cc1ccc(C(=O)Nc2ccc(Cc3ccncc3)cc2)o1 — lower, -57.6%
- O=C(NCc1ccncc1)c1cc(F)c(F)cc1Cl — higher, 14.2%
- N#Cc1cnc(SCC(=O)N2CCCC2)nc1N — higher, 13.1%
- COc1cc(NC(=O)c2cccc(C)c2)c(OC)cc1NC(=O)CN1CCOCC1 — higher, -3.88%
- O=C(NC12CC3CC(CC(C3)C1)C2)C12CC3CC(C1)CC(n1cnc(Cl)n1)(C3)C2 — higher, 2.42%
- COc1cc(-c2nc(-c3cccc(C)c3)no2)cc(OC)c1OC — higher, 0.668%
- Cc1cc(C)cc(NC(=O)N2CCCC2C(=O)Nc2ccc(-n3cnnn3)c(C)c2)c1 (centres unmarked) — lower, -12.3%
- Cc1cccc(C)c1NC(=O)N1CCCC1C(=O)Nc1ccc(-n2cnnn2)cc1 (centres unmarked) — lower, -35.8%
- Cc1cc(C)cc(NC(=O)N2CCCC2C(=O)Nc2ccc(-n3cnnn3)cc2)c1 (centres unmarked) — lower, -54.1%
- O=C(Nc1ccc(-n2cnnn2)cc1)C1CCC1 — higher, 11.3%
- CC(=O)Nc1ccc(NC(=O)C2CCCN2C(=O)NC2CCCCC2)cc1 (centres unmarked) — higher, 12.5%
- Cc1ccc(NC(=O)C2CCCN2C(=O)NC2CCCCC2)cc1 (centres unmarked) — higher, 8.72%
- Cc1cc(NC(=O)C2CCCN2C(=O)Nc2cccc(Cl)c2)ccc1-n1cnnn1 (centres unmarked) — lower, -48.3%
- CC(C)c1ccc(NC(=O)N2CCCC2C(=O)Nc2ccc(-n3cnnn3)cc2)cc1 (centres unmarked) — lower, -61.8%
- Cc1cc(NC(=O)C2CCCN2C(=O)Nc2c(C)cccc2C)ccc1-n1cnnn1 (centres unmarked) — higher, -10.9%
- Cc1ccc(NC(=O)N2CCCC2C(=O)Nc2ccc(-n3cnnn3)c(C)c2)cc1 (centres unmarked) — lower, -18.7%
- O=C(Nc1ccc(-n2cnnn2)cc1)C1CCCN1C(=O)NC1CCCCC1 (centres unmarked) — lower, -63.3%
- O=C(Nc1ccc(-n2cnnn2)cc1)C1CCCN1C(=O)Nc1ccc(Br)cc1 (centres unmarked) — lower, -79.9%
- O=C(CN1C(=O)NC2(CCc3ccccc32)C1=O)NCC(F)(F)F (centres unmarked) — higher, 2.18%
- O=C(O)c1cccc(Oc2ncnc3sc4c(c23)CCCC4)c1 — higher, 34.5%
- Oc1ccc(N=Nc2ccc3c(c2)OCCO3)c(O)c1 — higher, 22.6%
- CC(=O)Nc1ccc(S(=O)(=O)N2CC(=O)NC(=O)C2)cc1 — higher, 29.9%
- COc1ccc(C2=NS(=O)(=O)N(C)C(C(=O)N3CCCCC3)=C2)cc1OC — higher, -4.54%
- CCn1ncc(Br)c1C(=O)NC(C)c1ccccc1 (centres unmarked) — higher, 3.91%
- O=C(Cn1c(=O)n(CCC(=O)N2CCCCC2)c(=O)c2sccc21)NCc1ccccc1 — higher, 5.68%
- CCc1ccc(CN(C)C(=O)c2cc(=O)c3ccccc3o2)cc1 — lower, -66.4%
- COc1ccc(CCN(C)C(=O)c2cc(=O)c3ccccc3o2)cc1OC — higher, 7.6%
- COc1ccc(Cl)cc1NC(=O)CN(C)C(=O)c1cc(=O)c2ccccc2o1 — lower, -28%
- CN(Cc1ccccc1)C(=O)c1cc2ccccc2o1 — lower, -23%
- CN(Cc1ccc(N(C)C)cc1)C(=O)c1cc2ccccc2o1 — lower, -18.5%
- Cc1ccc(-c2c(C(=O)NCc3ccc(F)cc3)oc(=O)c3ccccc23)cc1 — lower, -13%
- CN(Cc1ccccc1Cl)C(=O)c1cc2ccccc2o1 — higher, -2.37%
- CSc1ccc(CN(C)C(=O)c2cc3ccccc3o2)cc1 — higher, 21.2%
- CN(Cc1ccccc1)C(=O)c1oc(=O)c2ccccc2c1-c1ccccc1 — lower, -13.1%
- CSc1ccc(CN(C)C(=O)c2cc(=O)c3ccccc3o2)cc1 — lower, -71.4%
- CN(Cc1ccc(Cl)cc1Cl)C(=O)c1cc(=O)c2ccccc2o1 — lower, -53.4%
- Cc1ccc(-c2c(C(=O)N(C)Cc3ccccc3)oc(=O)c3ccccc23)cc1 — lower, -52.5%
- O=C(Nc1ccc(N2CCCCCC2)cc1)c1ccc[nH]1 — lower, -15.6%
- O=C(NC(=S)NCC1CCCO1)c1ccccc1Br (centres unmarked) — higher, 4.66%
- CN(CCc1ccccn1)C(=O)Nc1ccc(C(C)(C)C)cc1 — lower, -19.3%
- O/N=C/c1cc2ccccc2n1Cc1ccccc1F — higher, 13.6%
- CC12CCC(C(=O)n3c1nc1ccccc13)C2(C)C (centres unmarked) — higher, -3.14%
- Cc1cccc(NC(=O)CSc2nc3nc(C)cc(C)c3c(=O)[nH]2)c1 — higher, 4.65%
- O=C(NC1CCN(Cc2cccc([N+](=O)[O-])c2)CC1)c1ccccc1 — lower, -53.7%
- O=C(NC1CCN(CC(=O)N(c2ccccc2)c2ccccc2)CC1)c1ccc([N+](=O)[O-])cc1 — lower, -78%
- O=C(NC1CCN(C(=O)c2cccc([N+](=O)[O-])c2)CC1)c1ccccc1 — lower, -32.8%
- COc1ccc(C)cc1NC(=O)NC1CCN(Cc2ccccc2)CC1 — lower, -31.4%
- COc1ccc([N+](=O)[O-])cc1C(=O)NC1CCN(Cc2ccccc2)CC1.Cl.O — lower, -55.3%
- CC1CCN(CC(=O)Nc2cccc([N+](=O)[O-])c2)CC1 — higher, 3.53%
- O=C(NC1CCN(Cc2ccccc2)CC1)C1CCN(S(=O)(=O)c2cccc([N+](=O)[O-])c2)CC1 — higher, -8.03%
- CC(=O)NC1CCN(CC(=O)Nc2cccc([N+](=O)[O-])c2)CC1 — higher, 18.7%
- CC1CCCCC1NC(=O)CN1CCC(NC(=O)c2ccc([N+](=O)[O-])cc2)CC1 (centres unmarked) — higher, 2.55%
- Cc1ccc(C(=O)NC2CCN(CC(=O)Nc3cccc([N+](=O)[O-])c3)CC2)cc1 — lower, -71.4%
- CCOc1ccc(C(=O)NC2CCN(CC(=O)NCc3ccccc3)CC2)cc1 — lower, -29.3%
- COc1ccccc1N/C=C/c1onc(C)c1[N+](=O)[O-] — higher, 1.63%
- Cn1c2ccccc2c2cc(/C=C(\NC(=O)c3ccccc3)C(=O)O)ccc21 — higher, 9.22%
- CSc1ccc(C(=O)N2CCc3ccc(NC(=O)c4ccccn4)cc3C2)cc1 — higher, -4.13%
- Cc1ccc(NC(=O)Cn2c(/C=C/c3ccccc3)nc3ccccc32)cc1C — higher, -0.723%
- Cc1ccc(C(=O)O/N=C(\N)c2ccccn2)c(C)c1 — higher, -3.86%
- C/C(=N\OCC(=O)O)c1ccc(Cl)cc1 — higher, 13.5%
- COc1ccc(CNC(=O)C(c2ccncc2)N(C(=O)Cc2cccs2)c2ccc(C)cc2)cc1 (centres unmarked) — lower, -15.7%
- Cc1ccc(C2Nc3ccccc3C(=O)N2Cc2ccco2)cc1 (centres unmarked) — lower, -32.5%
- O=C(O)c1cc(OCc2ccccc2)cc(OCc2ccccc2)c1 — higher, 10.8%
- COc1ccc(NC(=O)CS(=O)CC(=O)Nc2ccc(OC)c(OC)c2)cc1 (centres unmarked) — higher, 10.9%
- O=[N+]([O-])c1ccc(CSc2ccc(S(=O)(=O)N3CCCC3)cn2)cc1 — lower, -32.6%
- Cc1ccc(N2C(=O)CC(N3CCc4ccccc43)C2=O)cc1Cl (centres unmarked) — higher, 15.6%
- CCCCN(C)C(=O)c1cc2c(Cl)nc3ccccc3c2s1 — higher, -4.12%
- CN(C)CCN(Cc1ccco1)C(=O)c1cc2c(Cl)nc3ccccc3c2s1 — lower, -70.1%
- Cc1ccc2nc(Cl)c3cc(C(=O)N(CCN(C)C)Cc4ccco4)sc3c2c1 — lower, -39.8%
